VLA-4 inh – inhibition in human VLA-4 binding assay, primary screen, VLA-4 allosteric modulator project, MLPCN library, flow cytometry, VLA-4 expressing cells | inhibition, % (about 7 µM as worked out from the volumes in the protocol) | ligand binding flow cytometry | 330,000 compounds, 0.2% hits | AID 2557, 2010 | Integrin alpha-4 (Homo sapiens), P13612; in the data active means inhibition above about 50%
A3A deaminase – APOBEC3A ssDNA deaminase inhibitors, primary screen, selectivity assay for APOBEC3G inhibitor project, biochemical, FAM/TAMRA oligo cleavage fluorescence. recombinant A3A, FAM/TAMRA ssDNA deamination fluorescence. 330,000 compounds, 0.41% hits. AID 493011, 2011. DNA dC->dU-editing enzyme APOBEC-3A (Homo sapiens), P31941. inhibition, % at 20 µM;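 active means at least 40% inhibition at 20 µM here, with at most 30% in a related deaminase screen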
GRK2 aptamer HTS – compounds blocking aptamer binding on GRK2 – biochemical, human GRK2, bead flow cytometry, HTS, primary screen; FAM-aptamer displacement from GRK2; 330,000 compounds, 0.59% hits; Beta-adrenergic receptor kinase 1 (Homo sapiens), P25098; inhibition of aptamer binding, % at 10 µM;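 active means inhibition of aptamer binding above 40%, roughly 3 SD of noise, on plates passing a quality check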;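 further: median bead fluorescence of bound FAM aptamer so fluorescent compounds give negative values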
Target sequence (P25098 whole entry, looked up): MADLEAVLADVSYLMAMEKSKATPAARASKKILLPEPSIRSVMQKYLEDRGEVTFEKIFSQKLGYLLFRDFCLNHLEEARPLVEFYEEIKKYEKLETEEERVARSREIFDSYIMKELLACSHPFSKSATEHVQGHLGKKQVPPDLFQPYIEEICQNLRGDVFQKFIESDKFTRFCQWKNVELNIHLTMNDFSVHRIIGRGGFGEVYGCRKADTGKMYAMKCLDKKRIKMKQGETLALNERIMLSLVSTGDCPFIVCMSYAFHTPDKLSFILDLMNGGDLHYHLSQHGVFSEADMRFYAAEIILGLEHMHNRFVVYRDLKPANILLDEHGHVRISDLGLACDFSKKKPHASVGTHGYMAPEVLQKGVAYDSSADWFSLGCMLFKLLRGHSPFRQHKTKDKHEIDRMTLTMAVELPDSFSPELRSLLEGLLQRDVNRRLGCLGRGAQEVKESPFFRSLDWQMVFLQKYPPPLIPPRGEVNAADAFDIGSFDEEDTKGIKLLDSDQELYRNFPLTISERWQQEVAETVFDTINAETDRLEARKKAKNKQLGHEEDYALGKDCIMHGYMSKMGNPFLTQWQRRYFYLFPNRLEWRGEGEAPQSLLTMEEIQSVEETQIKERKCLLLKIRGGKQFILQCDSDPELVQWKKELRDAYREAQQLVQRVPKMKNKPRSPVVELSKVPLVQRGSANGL
APOBEC3G inh – APOBEC3G DNA deaminase inhibitors, primary screen, biochemical, fluorescence, single-stranded DNA substrate, uHTS; DNA dC->dU-editing enzyme APOBEC-3G (Homo sapiens), Q9HC16; AID 493012, 2011; recombinant A3G, ssDNA deamination FAM/TAMRA fluorescence; inhibition, % at 20 µM; 330,000 compounds, 0.28% hits;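 active means inhibition of at least 40% at 20 µM, with no more than 30% in the related APOBEC3A deaminase screen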
GRK2 CP1 – GRK2 aptamer-displacing inhibitors, retest, confirmation, biochemical, cherry pick 1, bead flow cytometry; shares compounds with GRK2 aptamer HTS; bead-bound GRK2, FAM-aptamer displacement; aptamer displacement, % at 10 µM; 2,000 compounds, 4% hits; AID 504451, 2011;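 active means aptamer displacement above 40%, near three times the noise of non-fluorescent compounds, on plates passing quality checks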;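 further: negative values mostly reflect intrinsic compound fluorescence rather than true enhancement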
Aptamer quench SP – counter-screen for GRK2 aptamer inhibitors: fluorescent aptamer quenchers; shares compounds with GRK2 aptamer HTS; Carboxyfluorescein RNA aptamer on beads, flow cytometry quenching; hits give low values; fluorescence response (% of DMSO), % at 10 µM; 2,000 tested, under 10 active; AID 504580;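 active means compounds that quench the bead-bound fluorescent RNA probe, cutting fluorescence to under half of the solvent control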;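 further: counterscreen run without GRK2 so only probe quenching by compound is measured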
GRK2 CP2 – GRK2 aptamer-displacing inhibitors, hit retest, confirmation, biochemical, cherry pick 2, bead flow cytometry; shares compounds with GRK2 aptamer HTS; bead-bound GRK2, FAM-aptamer displacement; inhibition of aptamer binding, % at 10 µM; 360 tested, under 10 active;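 active means inhibition of aptamer binding above 40%, about triple the noise seen with nonglowing compounds, on plates passing quality control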;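 further: negative values mostly come from compounds that fluoresce themselves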
FAM quench SP – aptamer fluorescence quenching in GRK2 counter-screen; shares compounds with GRK2 aptamer HTS; carboxyfluorescein RNA aptamer beads, flow cytometry quenching; hits give low values; fluorescence response vs DMSO, % at 10 µM; 360 tested, under 10 active;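 active means response vs DMSO under 50%, meaning signal dropped by over half, treated as fluorescence quencher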;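 further: labelled aptamer on streptavidin beads without GRK2 as a quench counter-screen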
Large screens that a line does not name were inactive (follow-up assays come after a bar, where shown). Sampled rows, rich in hits. Any-hit rate of the full collection: about 1.4%.

COc1cc2[nH]c(=S)nc(NCCC(C)C)c2cc1OC	none
Cc1ccc(OCCNC(=O)CCc2ccccc2)cc1C	GRK2 aptamer HTS 79 | GRK2 CP1 inactive | Aptamer quench SP inactive
CSc1nn2c(C)c(C)c(C)nc2c1C#N	none
Fc1ccc2cnc(-c3ccccc3)c(-c3ccc(C(F)(F)F)cc3)c2c1	none
Cc1nc(Cl)c2c(n1)N(CC(N)=O)C(=O)CO2	none
COC(=O)[C@H](Cc1ccccc1)NC(=O)N1CCCCCC1	none | GRK2 CP1 inactive | Aptamer quench SP inactive
Cc1cc(C(=O)CN2C(=O)C(=O)N(C3CCCC3)C2=O)c(C)n1CCc1ccccc1	none (no result: VLA-4 inh, GRK2 aptamer HTS)
CC(C)(C)CC(=O)NC(=S)NCCc1ccccc1	GRK2 aptamer HTS 80 | GRK2 CP1 inactive | Aptamer quench SP inactive
C/C=C(\C)C(=O)NCCN1C2=NC[C@@H](C)N2C[C@H]1Cc1ccc(O)cc1	GRK2 aptamer HTS 68 | GRK2 CP1 inactive | Aptamer quench SP inactive
CCCCCC(=O)N1CC2(CC(c3cccc(NC(=O)CC(c4ccccc4)c4ccccc4)c3)=NO2)C[C@@H]1C(N)=O (stereo partly drawn)	none | GRK2 CP2 inactive | FAM quench SP inactive
COc1ccc(C(=O)N/C(=C\c2cn(C)c3ccccc23)C(=O)N2CCOCC2)cc1OC	GRK2 aptamer HTS 57 | GRK2 CP1 inactive | Aptamer quench SP inactive
Cc1cnc(C(=O)OCc2ccc(Br)cc2F)cn1	none
Oc1c(Br)cc(Br)cc1C=NCc1ccc(F)cc1	GRK2 aptamer HTS 41 | GRK2 CP1 inactive | Aptamer quench SP inactive
CS(=O)(=O)c1ccc(NCCc2ccccn2)c([N+](=O)[O-])c1	GRK2 aptamer HTS 60.0 | GRK2 CP1 inactive | Aptamer quench SP inactive
COc1ccc(OC)c(Nc2nc(NCc3ccco3)c3ccccc3n2)c1	GRK2 aptamer HTS 46 | GRK2 CP1 inactive | Aptamer quench SP inactive
CC(=O)n1cc([C@@H]2C=C(C(=O)Nc3ccccc3)O[C@H](OCc3ccc(CO)cc3)C2)c2ccccc21	GRK2 aptamer HTS 64 | GRK2 CP1 inactive | Aptamer quench SP inactive
CC12CCC(=O)N1c1c(sc3nc(N4CCOCC4)c4c(c13)CCCC4)C(=O)N2 (stereo not drawn)	GRK2 aptamer HTS 45.0 | GRK2 CP1 inactive | Aptamer quench SP inactive
Cc1ccc(NC(=O)CN(C)CC(=O)Nc2ccc(N3CCOCC3)cc2)c(C)c1	none | GRK2 CP1 inactive | Aptamer quench SP inactive
CCN(C(=O)CN1C(=O)c2ccc([N+](=O)[O-])cc2C1=O)C1CCCCC1	GRK2 aptamer HTS 69.0 | GRK2 CP2 inactive | FAM quench SP 35.0
Cc1nnc(NC(=O)c2ccc(Br)o2)s1	GRK2 aptamer HTS 85 | GRK2 CP1 inactive | Aptamer quench SP inactive
C/C(=N\NC(=O)c1cccs1)c1ccc2ccccc2c1	none | GRK2 CP1 inactive | Aptamer quench SP inactive
O=C1CN(c2ccccc2)C(=S)N1C(=O)c1ccccc1	none
CN1CCCC(CC2Oc3ccccc3Sc3ccccc32)C1 (stereo not drawn)	GRK2 aptamer HTS 44.0 | GRK2 CP2 inactive | FAM quench SP inactive
O=C(O)[C@H](Cc1ccccc1)NC(=O)N1CCCCCC1	GRK2 aptamer HTS 100 | GRK2 CP1 inactive | Aptamer quench SP inactive
O=C(Nc1nc(-c2ccc(Cl)cc2Cl)cs1)c1ccc(OCC2CCCO2)cc1 (stereo not drawn)	none
Cc1nc2ccccc2n1-c1ccccc1	none
NC(=O)c1c(NC(=O)C2COc3ccccc3O2)sc2c1CCN(Cc1ccccc1)C2 (stereo not drawn)	none
C/C(CC(=O)Nc1ccc(F)cc1F)=N\NC(=O)C(=O)N1CCCCC1	none
O=C(Cn1cc([N+](=O)[O-])cn1)N1CCc2ccccc21	none | GRK2 CP1 inactive | Aptamer quench SP inactive
COc1ccc(N(C(=O)c2ccccc2OC)C2C=CS(=O)(=O)C2)c(OC)c1 (stereo not drawn)	none
Clc1ccc(SCc2cc(Cl)nc(-c3ccccc3)n2)cc1	none
CCOC(=O)c1nc2sc3c(c2c(=O)[nH]1)CCC(C)C3 (stereo not drawn)	none
CC(=O)NCCN1C(=O)S/C(=C\c2cccs2)C1=O	GRK2 aptamer HTS 79 | GRK2 CP1 inactive | Aptamer quench SP inactive
C=C[C@]1(C)C[C@H]1[C@H](NP(=O)(c1ccccc1)c1ccccc1)c1ccccc1	none
O=C(COc1ccccc1O)N1CCN(C(=O)c2ccco2)CC1	none
CCc1ccc(Nc2nc(C)cc(C)n2)cc1	none
O=C(COc1cc2oc(=O)c3c(c2cc1Cl)CCC3)NCC(O)c1ccccc1 (stereo not drawn)	none
Cc1nnc(SCC(=O)NC(=O)Nc2ccc3c(c2)OCCO3)n1N	GRK2 aptamer HTS 46 | GRK2 CP1 inactive | Aptamer quench SP inactive
Oc1ccc(-c2cn3c(n2)SCC3)cc1	none
COC(=O)c1ccc(CSc2nnc(C)n2N)o1	GRK2 aptamer HTS 100 | GRK2 CP2 inactive | FAM quench SP inactive
Cc1ccc(S(=O)(=O)NCCC(=O)N2CCN(c3cccc(Cl)c3)CC2)cc1C	none
COc1cc(C=O)cc(OC)c1OS(=O)(=O)c1ccc(NC(C)=O)cc1	none
O=C(O)CCn1nnc(-c2cccs2)n1	none
Cc1ccc(C)c(N2N=C(C(=O)N(CC(C)C)c3c(N)n(Cc4ccccc4)c(=O)[nH]c3=O)CCC2=O)c1	none | GRK2 CP1 inactive | Aptamer quench SP inactive

Bioassay records (PubChem BioAssay)
